In PubChem BioAssay AID1578 (Sanford-Burnham Center for Chemical Genomics, 2009):
In all, about 290,000 compounds went through this assay and about 3,000 (1%) were called active. The sample holds actives, similar compounds and a random draw of the others, so the mix is not that of the screen. Unmarked numbers belong to inactive results. Cut-off read from the data, not from the text of the source: active = inhibition mostly above about 36% (no sharp cut-off); inactive = mostly below about 34%.

experiment: inhibition of NOD1-driven NF-kB reporter – cell-based, luminescence, uHTS, primary screen (AID 1578); conditions: NOD1-driven NF-kB luciferase reporter cells, at 4 µM, stronger effect = higher value;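 note: HEK-293T reporter cells stimulated with the NOD1 agonist gamma-tri-DAP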

SMILES	inhibition
CN(C)c1ccc(/C=C/c2nc3ccccc3s2)cc1	-3.1%
C(=N\Nc1nc2ccccc2[nH]1)/c1ccc2ncccc2c1	18.6%
O=C(CN1C(=O)CC(c2ccccc2)Sc2ccccc21)NCC1CCCO1 (stereo unspecified)	-33.1%
CN(C)CCCN(Cc1cc2cc3c(cc2[nH]c1=O)OCO3)C(=S)Nc1ccccc1	-23.7%
COC(=O)c1cn(CCOc2ccccc2)c2ccccc12	-11.9%
COc1ccccc1S(=O)(=O)c1ccccc1[N+](=O)[O-]	-10.5%
COc1ccc(/C(C)=N/OC/C(O)=C(\C#N)c2nc3ccccc3[nH]2)cc1OC	5.6%
CCn1c(C)cc(/C=C2\NC(=O)N(CC(=O)Nc3cccc(C)c3)C2=O)c1C	9.5%
O=C(NCCOc1ccccc1)C1CCC(=O)N(CCCN2CCOCC2)C1 (stereo unspecified)	-28.6%
CN1/C(=C\C(=O)C[n+]2cccc(Br)c2)C(C)(C)c2ccccc21	30.4%
O=C(CCCOc1ccccc1)Nc1nncs1	2.6%
COc1ccc(C(CNC(=O)COc2ccc(C)c(C)c2)N2CCCCC2)cc1 (stereo unspecified)	10.5%
COc1ccccc1S(=O)(=O)Nc1cc(S(=O)(=O)N2CCCCC2)ccc1N1CCOCC1	-35.7%
CC1(O)CC(c2ccc(Cl)cc2)=NN1C(=O)c1ccc([N+](=O)[O-])cc1 (stereo unspecified)	92.3% (active)
COc1ccc2[nH]c(=O)c(CN(CC3CCCO3)C(=S)Nc3ccc(C)cc3)cc2c1 (stereo unspecified)	-18.3%
O=C(CCN1CCN(Cc2ccccc2)CC1)Nc1ccccc1Cl	-19.8%
O=Cc1ccccc1OCc1ccc2c(c1)OCO2	16.8%
O=C(Nc1cc(Sc2ccccn2)cc([N+](=O)[O-])c1)c1ccc(Cl)cc1	74.1% (active)
COc1ccc(OCCC(=O)OCC(=O)NC(=O)NC(C)C)cc1	-3.2%

SMILES	inhibition
Cc1c(/C=C/C(=O)c2cccs2)cnn1C	20.7%
Cc1c(C(=O)N2CCCC2)sc(NC(=O)c2ccccc2)c1C#N	-9.5%
CCCCNS(=O)(=O)c1ccc2nc(SCC(=O)Nc3sccc3C#N)[nH]c2c1	65.5% (active)
N#Cc1cc(C(=O)c2ccccc2O)cn(-c2nccs2)c1=O	-9.7%
CNCCCOc1ccc(C)cc1Br	13.5%
CCOC(=O)CC1C(=O)NCCN1c1nc2ccc(C)cn2c(=O)c1/C=C1\SC(=S)N(C(C)CC)C1=O (stereo unspecified)	20.6%
CC(C)(C)c1ccc(Oc2ccc(N)cn2)cc1	65.9% (active)
Nc1nonc1-n1nnc(C(=O)N/N=C/c2ccccn2)c1CNc1ccccc1	-11.6%
O=S(=O)(Nc1nc(-c2ccccc2)cs1)c1cc(Cl)ccc1Cl	40.9%
CC1CCCCC1NC(=O)CCn1ccc2cc(S(=O)(=O)N3CCCC3)ccc21 (stereo unspecified)	13.3%
Cc1ccc(C(=O)n2c(N)nc3ccccc32)cc1	41.2% (active)
Nc1nc2c(s1)CCc1ccccc1-2	-11.8%
COc1ccc(S(=O)(=O)N(C)c2ccc(C(=O)NC3CCCC3)cc2)cc1	-11.8%
O=C(CN(Cc1ccccc1)C(=O)CCC(=O)Nc1nccs1)NCc1ccco1	-21.9%
COc1cc(/C=N\NC(=O)c2ccc(-c3ccccc3)cc2)ccc1OCC(N)=O	-24.5%
CCCCN1CN(Cc2ccccc2)CNC1=S	-16.8%
CC12CN3CC(C)(CN(C1)C3c1ccc(F)cc1)C2 (stereo unspecified)	-30.5%
CCOc1ccc(CC(=O)NNC(=S)Nc2ccc(OC)c(OC)c2)cc1	-36.4%
COc1cc(-c2nc(-c3ccccn3)no2)cc(OC)c1OC	-30.9%

SMILES	inhibition
COc1ccc(CCC(=O)NC(C)C)cc1	-11.1%
NC(=O)c1nnn(-c2ccccc2)c1N	-28.7%
Cc1ccc2c(c1)N(CCCC(=O)NCCCN1CCCC1=O)C(=O)CO2	-14.9%
Cc1cccc(COCC(CC(C)C)N2CCN(C(=O)c3ccc(C(C)(C)C)cc3)CCC2=O)c1 (stereo unspecified)	77% (active)
CCN(CC)CCNCc1cc(Br)ccc1OCC(=O)NCc1ccccc1	7.4%
COC(CN(C(=O)CCl)C(C(=O)NC1CCCCC1)c1ccc(C)cc1)OC (stereo unspecified)	68.9%
O=c1/c(=C/c2ccccn2)sc2nc3ccccc3n12	-98.1%
COc1ccc(N=C2NN=C(c3ccc4c(c3)OCCO4)CS2)cc1	-44.7%
Cc1cccc(COCC(CC(C)C)N2CCN(C(=O)c3ccc(C(F)(F)F)cc3)CCC2=O)c1 (stereo unspecified)	-5.2%
CN(C)S(=O)(=O)c1cccc(CSc2cccc[n+]2[O-])c1	-15.4%
Cc1ccc(OCC(=O)NCCN2CCOCC2)cc1C	-3.4%
Cc1cc(=O)oc(C)c1C(=O)OCC(=O)c1ccc(Cl)c(Cl)c1	-32.3%
COc1ccc(C(=O)NCCCc2nc3ccccc3n2Cc2cc(C)ccc2C)cc1OC	-28.5%
Cc1ccn2c(NCc3ccc4c(c3)OCO4)c(-c3ccc(O)cc3)nc2c1	3.7%
O=C(NC1=NCCS1)c1cc(-c2cccc(Br)c2)nc2ccccc12	-10.6%
COc1ccc2c(c1)[nH]c1c(N3CCN(Cc4ccc5c(c4)OCO5)CC3)ncnc12	86% (active)
CC(C)C[C@@H](N)c1nnc(SCC(=O)c2ccc(Cl)cc2)o1	-21.8%
CCCCCCn1ccc(=N)cc1	41.6%
